ANO1 block: inhibitors of mouse TMEM16A calcium-activated chloride channel; HEK293 TMEM16A/YFP iodide influx fluorescence, ionomycin; normalized B-score (activity score, 25-100; higher = stronger inhibition) at 10 µM; 310,000 tested, 1.2% active; AID 588511;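 active means ratio plate-corrected score three or more library SD toward inhibition, starting fluorescence score within five deviations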;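 further: score derived from kinetic fluorescence span divided by baseline fluorescence per well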
MPTP inh: inhibitors of mitochondrial permeability transition pore; isolated mouse mitochondria, Ca2+ swelling absorbance, 30 min; inhibition, % at 10 µM; 360,000 tested, 1.4% active;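 active means inhibition of 50% or more, scaled per plate between neutral and stimulator controls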
CRFBP-R2 agonist: CRF-BP/CRF-R2 complex agonism; AID 588473; 350,000 tested, 0.46% active; HEK293 CRF-R2/CRF-BP, calcium dye fluorescence (FLIPR); percent of saturating CRF peptide response; activation, % at 13.2 µM;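 active means activation of at least 50%, plus an integration ratio under a set limit after plate pattern correction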
CRFBP-R2 block: CRF-BP/CRF-R2 complex antagonism. inhibition, % at 11.8 µM. 350,000 tested, 0.59% active. AID 588475. HEK293 CRF-R2/CRF-BP, CRF-induced calcium fluorescence;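 active means inhibition of the ligand-induced calcium signal above about 50% at the single tested concentration, limit read from the data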
NR3A LBD binder: NR3A (human) ligand-binding domain modulation; 340,000 tested, 2.5% active; Tm shift relative to glycine control, % at 25 µM; NR3A LBD differential scanning fluorimetry, Tm shift; 0% = protein alone, 100% = glycine-bound protein; AID 1259313;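 active means melting temperature shift of at least 10% of the positive control shift, at one fixed dose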
ANO1 activ: activates or potentiates the mouse TMEM16A chloride channel. Q8BHY3. HEK293 TMEM16A/YFP-H148Q/I152L, iodide quench fluorescence; stronger effect = lower value. B-score at 10 µM. 340,000 tested, 0.3% active. AID 623877;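 active means fluorescence-ratio B-score plate-corrected deviation score at least 3 library SD below zero, with starting fluorescence score within 5 deviations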;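 further: channel opened by trigger with iodide after compound preincubation; score built on the fluorescence ratio of max minus min over baseline; more negative score means more quench and so TMEM16A activation or potentiation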
A number is an active result; i = inactive; nt = no result shown. Sampled rows, rich in hits. Any-hit rate of the full collection: about 5.1%.

SMILES | ANO1 block | MPTP inh | CRFBP-R2 agonist | CRFBP-R2 block | NR3A LBD binder | ANO1 activ
COc1ccc(C(=O)N2CCCC(Nc3ccc(F)cc3)C2)c(OC)c1 (stereo not drawn) | i | i | i | i | 13.1 | i
O=C(CN1C(=O)C(=O)N(Cc2ccccc2)C1=O)Nc1ccc(OC(F)F)cc1 | nt | i | i | i | 16 | i
CCCCOC(=O)c1ccc(NC(=O)/C=C/c2cccs2)cc1 | i | i | i | i | 19.0 | i
C=CCc1cccc(/C=N/NC(=O)c2ccc3nc[nH]c3c2)c1O | i | i | i | i | 11 | i
CC1CC(C)CN(C(=O)c2cccc(S(=O)(=O)N(C)c3ccccc3)c2)C1 (stereo not drawn) | nt | i | i | i | i | i
O=C(c1ccco1)N1CCN=C1SCc1c(F)cccc1Cl | i | i | i | i | i | i
O=C(O)c1ccc(/C=C2/SC(=S)N(Cc3ccccc3)C2=O)cc1 | i | i | i | i | 19.9 | i
COC(=O)[C@@H]1[C@@H](C#N)C2(c3ccccc3-c3ccccc32)N(c2ccc(Cl)cc2)N1C#N | 25 | i | i | i | i | i
CCc1ccc2[nH]c3nc(N/N=C/c4cccc(O)c4)nnc3c2c1 | i | i | i | i | 17.6 | i
O=C(Nc1nc(-c2cccs2)cs1)c1ccc(Cl)s1 | 25 | i | i | i | 28.3 | i
O=C(Nc1ccccc1)c1ccc(NCc2cccnc2)c(S(=O)(=O)N2CCOCC2)c1 | i | i | i | i | i | -6.81
COc1ccccc1C1/C(=C(\O)c2ccc3c(c2)OCCO3)C(=O)C(=O)N1Cc1cccnc1 (stereo not drawn) | i | i | i | i | i | i
Cn1c(N)c(C(=O)COC(=O)CNS(=O)(=O)c2ccc(Cl)c(Cl)c2)c(=O)n(C)c1=O | i | i | i | 65 | i | i
Nc1c(S(=O)(=O)c2ccccc2)c2nc3ccccc3nc2n1CCN1CCOCC1 | i | i | i | i | i | i
COc1ccc(NC(=O)/C(C#N)=C/c2ccc(Br)o2)cc1 | i | i | i | i | i | i
CC(C)c1ccc(CC(=O)N2CCC2(C)C(=O)NCc2cccc3ccccc23)cc1 (stereo not drawn) | nt | i | nt | nt | nt | nt
Cc1cc(NC(=O)Nc2cccc(Cl)c2)n(-c2ccccn2)n1 | i | i | i | i | 33 | i
Cc1nn(C)c(C(=O)NC(=S)Nc2ccccc2Br)c1Cl | i | i | 93 | i | i | -6.7
CCCCn1nc(C(=O)N(CC)CC(=O)Nc2c(F)cccc2F)c2ccccc2c1=O | nt | i | i | i | i | i
COc1ccccc1C(=O)NC(CCSC)C(=O)OCC(=O)NC(=O)NCc1ccco1 (stereo not drawn) | i | i | i | i | i | -24
Cc1ccc(NC(=O)c2ccc(S(=O)(=O)N3CCOCC3)cc2)cc1 | i | i | i | i | i | i
COc1cc(/C=C2/SC(=S)N(Cc3ccccc3)C2=O)cc(Cl)c1O | i | i | 171.3 | i | i | i
O=C(O)c1ccccc1N/N=C/c1c(Sc2nnnn2-c2ccccc2)nc2ccccn2c1=O | i | i | i | i | 12 | i
Cc1ccc(OC(C)C(=O)Nc2ccc(C)c(S(=O)(=O)Nc3ccc(C)cc3C)c2)cc1 (stereo not drawn) | i | i | i | i | 12 | i
CC(C)CN(CCNC(=O)c1cn(C)c2ccc(S(=O)(=O)N3CCCC3)cc2c1=O)CC(C)C | i | i | i | i | 26 | i
SMILES | ANO1 block | MPTP inh | CRFBP-R2 agonist | CRFBP-R2 block | NR3A LBD binder | ANO1 activ
O=C(NC12CC3CC(CC(C3)C1)C2)c1cc([N+](=O)[O-])ccc1N1CCOCC1 | i | i | i | i | 13 | i
O=C(Nc1cccc(F)c1)Nc1nnc([C@@H]2O[C@H](CO)[C@@H](O)[C@H]2O)s1 | nt | i | nt | nt | nt | nt
CC(=O)c1ccc(NC(=O)C2=CC(c3ccc4c(c3)OCO4)=NS(=O)(=O)N2C)cc1 | i | i | i | i | i | i
Cc1nn(Cc2ccccc2Cl)c(C)c1NC(=O)c1ccn(C)n1 | i | i | i | i | i | i
CCOC(=O)Cn1c(=O)oc2cc(S(=O)(=O)NCCC(C)C)ccc21 | i | i | i | i | i | i
C=CCN(C(=O)CCC(=O)Nc1cc(C)on1)C(C(=O)NC1CCCC1)c1ccc(CC)cc1 (stereo not drawn) | i | i | i | i | i | i
CCN(CC)S(=O)(=O)c1ccc(/C=C/C(=O)Nc2ccc(Br)cc2F)cc1 | 100 | i | i | i | i | i
O=C(Nc1nc2c(ccc3ccccc32)s1)c1ccco1 | i | i | i | i | 15.6 | i
CC1(C)CC2CC(C)(CN2/C=C2/CCCCC2=O)C1 (stereo not drawn) | i | i | i | 115 | i | i
CN1CCC(N2CCN(C3CN(C4CCCCC4)S(=O)(=O)C3)CC2)CC1 (stereo not drawn) | nt | i | nt | nt | nt | nt
CC(=O)Nc1ccc(N2S(=O)(=O)c3ccccc3S2(=O)=O)cc1 | i | i | i | i | 11 | i
CN=C(Cc1ccccc1)C1=C(O)CC(C)(C)CC1=O | i | i | i | i | i | i
COc1ccc2nc(Nc3ccccc3OC)sc2c1 | i | i | i | i | 18.7 | i
Cc1cccc(NC(=O)COC(=O)CN2C(=O)c3ccccc3C2=O)c1 | nt | i | i | i | nt | nt
Cc1cc(C(=O)N2CCC2(C)C(=O)Nc2cccc3ccccc23)nn1C (stereo not drawn) | nt | i | nt | nt | nt | nt
O=C(COC(=O)c1ccccc1)NCc1ccco1 | i | i | i | i | i | i
CCC(C)[C@H]1CNC(=O)C(=O)N1CCCCC1CCCCC1 (stereo partly drawn) | nt | i | nt | nt | nt | nt
Cc1ccc(Cn2c(C(C)Nc3nc(-c4ccc(Cl)c([N+](=O)[O-])c4)cs3)nc3cc(C(F)(F)F)ccc32)cc1 (stereo not drawn) | i | i | i | i | 14.3 | i
Cc1ccc(NC2=Nc3ccccc3N3C2=Nc2c(c(C)nn2-c2ccccc2)C3c2ccc(O)c(O)c2)cc1 (stereo not drawn) | nt | i | i | i | 14.9 | i
CCN(CC)CCOC(=O)CCc1cccc2ccccc12 | i | i | i | i | i | i
CC12CCC(C(=O)Nc3ncc([N+](=O)[O-])s3)(OC1=O)C2(C)C (stereo not drawn) | i | i | i | 63 | i | i
COc1ccc(NC(=O)NC(C)c2ccc3c(c2)OCO3)c(OC)c1 (stereo not drawn) | i | i | i | 63 | i | i
CCN(CC)c1ccc2cc(NC(=O)CCC(=O)O)c(=O)oc2c1 | i | i | 88 | i | i | i
Cc1nn(CCc2nn[nH]n2)c2nc(-c3ccc(Br)cc3)cc(C(F)(F)F)c12 | 100 | i | i | i | i | i
COc1cccc(-c2cc(CNC(=O)[C@H]3O[C@@H](n4ccc(N)nc4=O)[C@H](O)[C@@H]3O)no2)c1 | nt | i | nt | nt | nt | nt
CC1(Cc2cccc(C(N)=O)c2)C(=O)Nc2c(Cl)cccc21 (stereo not drawn) | nt | i | nt | nt | nt | nt
COc1ccccc1N(CC(=O)Nc1ccc(Br)cc1F)S(=O)(=O)c1cccs1 | nt | i | i | i | i | i
